# High-throughput results (PubChem BioAssay)
# The entries come from a sample that favours hits as a whole.
# DENV2 CPE rescue: protects cells from dengue virus 2 cytopathic effect; DENV2-infected cells, cytopathic effect rescue, plate reader; 1.7% of 350,000 active; CPE inhibition, % at 9.99 µM; in the data active means CPE inhibition above about 20%, passing the limit was not always enough; inconclusive means no clear call, values can overlap the other calls; tested in BHK-21 cells;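 further: 0% = median of neutral control wells and 100% = median of positive control wells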
# N-glyco inh: blocks N-linked glycosylation in D54 reporter cells | D54 ERlucT glycosylation luciferase reporter, 24 h; percent of 100 nM tunicamycin response | reporter increase, % at 12.5 µM | 0.23% of 360,000 active | AID 588692;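 active means mean luciferase reporter signal, scaled so untreated is 0 and the glycosylation-blocking control 100, at or above a set limit in every replicate; inconclusive means mean reaches the limit but not every replicate does; inactive means mean below the limit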;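 further: luciferase carries N-glycosylation sites so blocking glycosylation raises the light; 0% = median of neutral control wells and 100% = median of 100 nM tunicamycin wells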
# Rtt109 HAT inh: C. albicans Rtt109 histone acetyltransferase inhibition. Q5AAJ8. purified Rtt109/Vps75, ThioGlo CoA-SH fluorescence, 4 h. inhibition, % at 34.9 µM. 0.16% of 330,000 active. AID 540336;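 active means inhibition of at least 50% in every replicate; inconclusive means best replicate reaches 50% inhibition but some replicates fall short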
# Target sequence (Q5AAJ8 whole entry, looked up): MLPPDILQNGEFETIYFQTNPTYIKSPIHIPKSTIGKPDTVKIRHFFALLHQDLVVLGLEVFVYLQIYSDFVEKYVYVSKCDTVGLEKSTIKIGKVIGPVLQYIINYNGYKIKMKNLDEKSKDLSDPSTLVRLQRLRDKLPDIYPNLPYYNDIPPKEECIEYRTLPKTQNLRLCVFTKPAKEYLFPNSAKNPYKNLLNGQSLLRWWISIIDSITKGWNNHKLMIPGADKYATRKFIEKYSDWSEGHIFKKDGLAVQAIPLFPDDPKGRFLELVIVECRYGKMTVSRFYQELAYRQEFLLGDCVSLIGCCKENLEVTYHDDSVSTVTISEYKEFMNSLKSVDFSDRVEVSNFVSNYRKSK
# PglD DTNB: inhibitors of Campylobacter jejuni PglD acetyltransferase; purified PglD enzyme, DTNB colorimetric CoA detection; inhibition, % at 12.5 µM; 0.098% of 360,000 active; AID 602405; in the data active means inhibition above about 16%, passing the limit was not always enough; inconclusive means no clear call, values can overlap the other calls
# * = called active by the depositor; ? = inconclusive; nt = no result shown.
SMILES,DENV2 CPE rescue,N-glyco inh,Rtt109 HAT inh,PglD DTNB
CC(C)C[C@@H]1CN(CCCC[C@H]2CNC(=O)C(=O)N2CCC2CCCCC2)C(=O)C(=O)N1Cc1ccccc1,24.1*,nt,nt,nt
CCCCN(C(=O)c1ccccc1OCc1ccc(F)cc1)c1c(N)n(CC(C)C)c(=O)[nH]c1=O,66.4*,0.6,10.6,nt
COc1ccc2nc(NN=Cc3cccc(C)n3)cc(C)c2c1,54.4*,nt,nt,nt
COCCn1c(N)c(C#N)c2nc3ccccc3nc21,nt,9.5,-335.1,-0.2
COc1ccc2c3c([nH]c2c1)[C@@H](CO)N(C(=O)Nc1ccc(F)cc1)CC31CN(S(=O)(=O)c2cccs2)C1,14.4,nt,nt,nt
CCC(=O)N1CC2(C1)[C@H](c1ccc(-c3ccc(F)cc3)cc1)[C@H](CO)N2C(C)=O,1.4,nt,nt,nt
CC1CCN(CCOc2ccc(OCc3ccccc3)cc2)CC1,35.6*,-4.2,0.4,5.3
Cc1noc(C)c1S(=O)(=O)Nc1ccc2c(c1)C(=O)N([C@@H](C)CO)C[C@H](C)[C@H](CN(C)C(=O)CCCN(C)C)OCCCC[C@@H](C)O2,-6.4,nt,nt,-4.1
COc1ccc(S(=O)(=O)Nc2ccc3c(c2)CC(=O)N([C@H](C)CO)C[C@@H](C)[C@@H](CN(C)Cc2ccc(C(F)(F)F)cc2)O3)cc1,23.2*,nt,nt,1.0
O=C(C1CCC(C(=O)N2CCc3ccccc32)CC1)N1CCc2ccccc21 (centres undefined),nt,0.3,-6.3,3.4
CN(C)CCNc1nc2sc3c(c2c(=O)n1-c1ccc(F)cc1)CCCCC3,25.7*,2.1,4.9,nt
CCn1ncc(C2=NOC(C(=O)Nc3ccc(C)cc3)C2)c1C (centres undefined),nt,-0.9,3.9,nt
CN1C(=O)c2cc(NC(=O)C3CCCC3)ccc2OC[C@H]2O[C@H](CC(=O)NCC(F)(F)F)CC[C@@H]21,-10.6,nt,nt,2.1
C[C@@H]1CN([C@@H](C)CO)C(=O)c2cc(NC(=O)Cn3cnnn3)ccc2O[C@H]1CN(C)Cc1ccc(Cl)c(Cl)c1,-1.8,nt,nt,4.4
N#Cc1cc2cc3c(cc2nc1Cl)OCCO3,40.7*,2.5,nt,nt
COCC(=O)Nc1ccc2c(c1)[C@H]1C[C@H](CC(=O)NCc3ccccc3)O[C@@H](CO)[C@H]1O2,21.0*,nt,nt,-0.4
COc1ccc(S(=O)(=O)Nc2ccc3c(c2)CC(=O)N([C@H](C)CO)C[C@H](C)[C@H](CN(C)C(=O)NC(C)C)O3)cc1,64.4*,nt,nt,5.0
O=C(Nc1ccc(C(F)(F)F)cc1)N[C@H]1CC[C@H](CC(=O)N2CCCCC2)O[C@H]1CO,-1.9,nt,nt,-2.7
Cc1ccc(S(=O)(=O)N(C)C[C@H]2Oc3ccc(NC(=O)Nc4ccc(C(F)(F)F)cc4)cc3C(=O)N([C@H](C)CO)C[C@H]2C)cc1,44.1*,nt,nt,-1.1
c1ccc(COc2ccc(OCCCCN3CCCC3)cc2)cc1,nt,-13.2,2.1,3.4
CCCC(=O)Nc1ccc2c(c1)C(=O)N(C)C[C@@H](OC)[C@H](C)CN(S(=O)(=O)c1cn(C)cn1)[C@@H](C)CO2,-2.8,nt,nt,4.4
C/C=C/c1ccc([C@@H]2[C@@H](CN(C)C(=O)CC)N(C(=O)C3CC3)[C@H]2CO)cc1,-4.8,nt,nt,0.3
CC(C)NC(=O)Nc1cccc2c1O[C@H](CN(C)C(=O)NC(C)C)[C@@H](C)CN([C@H](C)CO)C2=O,?,2.6,-11.3,-0.2
NC(=O)c1ncn([C@@H]2O[C@H](C(=O)N[C@H](Cc3c[nH]c4ccccc34)C(=O)N3CCN(CC(=O)N4CCCC4)CC3)[C@@H](O)[C@H]2O)n1,20.9*,nt,nt,nt
C[C@@H]1CN([C@@H](C)CO)C(=O)Cc2cc(NC(=O)Cc3ccccc3)ccc2O[C@H]1CN(C)C(=O)Nc1cccc2ccccc12,43.4*,nt,nt,7.1
SMILES,DENV2 CPE rescue,N-glyco inh,Rtt109 HAT inh,PglD DTNB
O=C(NCC[C@H]1CC[C@H](NC(=O)c2ccc3c(c2)OCO3)[C@@H](CO)O1)Nc1ccc(Cl)cc1,nt,nt,nt,0.2
O=C(CSC1=NCCN1)Nc1cccc([N+](=O)[O-])c1,4.6,9.2,113.1*,3.5
CCN1C(=O)[C@H]2[C@@H](c3ccc(OC)cc3)N3C(=O)CN(CCOC)C(=O)[C@@]3(Cc3ccccc3)[C@H]2C1=O,65.7*,1.3,-3.8,-4.0
Cc1ccc(CNC(=O)CCS(=O)(=O)c2cc3c(cc2Cl)NC(=O)CO3)cc1,15.7,0.4,-8.7,3.8
O=S(=O)(NCc1ccccc1)c1ccc(F)cc1Br,-2.0,-0.1,1.1,4.7
C[C@@H]1CN([C@H](C)CO)C(=O)Cc2cc(NS(C)(=O)=O)ccc2O[C@H]1CN(C)C(=O)Nc1ccc2c(c1)OCO2,-9.8,nt,nt,3.1
C[C@@H]1CN([C@@H](C)CO)C(=O)c2cccc(NC(=O)C3CCCCC3)c2O[C@H]1CN(C)C(=O)NC1CCCCC1,4.6,nt,nt,8.6
CC(=NNC(=O)c1ccncc1)c1cccc(Cl)c1,-2.2,1.1,-1.5,-0.8
COc1ccc(NC(=O)Nc2cccc3c2O[C@@H](CN(C)Cc2ccccc2)[C@@H](C)CN([C@@H](C)CO)C3=O)cc1,-6.5,nt,nt,-1.1
COc1ccc(C#Cc2ccc3c(c2)[C@H]2[C@H](CCN2S(=O)(=O)c2ccc(OC)cc2)[C@@H](CO)N3C)cc1,-9.8,nt,nt,1.2
CCc1ccc(Oc2coc3cc(OCC(=O)Nc4cc(C)ccc4C)ccc3c2=O)cc1,7.0,66.1*,1.7,-2.6
CNC[C@@H]1Oc2ccc(NC(=O)C3CC3)cc2CC(=O)N([C@@H](C)CO)C[C@H]1C,-2.7,nt,nt,3.2
O=C(C[C@H]1CC[C@H](NC(=O)C2CCOCC2)[C@@H](CO)O1)NCC1CC1,34.3*,nt,nt,nt
OC[C@@H]1[C@@H](c2ccc(-c3ccc(F)cc3)cc2)[C@@H]2CN(Cc3ccccn3)CCCCN12,63.2*,nt,nt,0.4
COC(=O)Cn1c2ccccc2c(=O)n1C(C)C,20.5*,nt,nt,nt
C[C@H](CO)N1C[C@H](C)[C@@H](CN(C)Cc2ccccc2)Oc2ccc(NC(=O)Nc3ccccc3)cc2CC1=O,24.8*,nt,nt,0.6
Cc1noc(C)c1S(=O)(=O)N(C)C[C@H]1Oc2ccc(NC(=O)CCC(F)(F)F)cc2CC(=O)N([C@H](C)CO)C[C@H]1C,-2.0,nt,nt,0.5
COc1ccc([Si](C)(C)[C@@H]2[C@@H](CC(=O)N3Cc4ccccc4C[C@H]3CO)O[C@]3(C(=O)N(C)c4c(Br)cc(C)cc43)[C@H]2C)cc1,21.3*,nt,nt,2.0
CCOC(=O)/C(=C/c1c(C)n(C)c2ccc([N+](=O)[O-])cc12)C(C)=O,6.2,44.3*,-0.2,nt
CCOc1ccc(N2C(=O)CSC2c2ccncc2)cc1 (centres undefined),nt,-1.1,63.0*,-2.2
C[C@@H]1CCCCO[C@@H](CN(C)C(=O)CCCN(C)C)[C@@H](C)CN([C@H](C)CO)C(=O)c2cc(NS(=O)(=O)c3ccc(Cl)cc3)ccc2O1,1.9,nt,nt,-1.0
O=C1CC[C@@H]2CC3(C[C@@H]4CCN1[C@H]24)Nc1ccccc1NC3=NC1CCCCC1 (some centres undefined),-15.1,0.1,2.4,-5.9
O=C(NCCCn1ccnc1)c1cc(-c2cccs2)on1,nt,155.2*,9.1,-4.0
CS(=O)(=O)N1CC(=O)N2[C@H](C1)[C@@H](c1ccc(C#Cc3ccccc3)cc1)[C@@H]2CO,-2.8,nt,nt,nt
CCCN[C@@H]1C(=O)N2C(C(=O)OCCC)=C(C)CS[C@H]12,72.1*,0.7,1.3,4.5
